From article PMC6602471 come the findings set out here.

The full ranking holds about 1,300 sequences; the median of “log fluorescence intensity” is about 8.9, and the highest 2% start at about 13. Shown is part of a subset that was picked to be rich in the highest values.

This test has as its target T1, ELK1 (Homo sapiens, UniProt P19419 1-428).
T1 sequence: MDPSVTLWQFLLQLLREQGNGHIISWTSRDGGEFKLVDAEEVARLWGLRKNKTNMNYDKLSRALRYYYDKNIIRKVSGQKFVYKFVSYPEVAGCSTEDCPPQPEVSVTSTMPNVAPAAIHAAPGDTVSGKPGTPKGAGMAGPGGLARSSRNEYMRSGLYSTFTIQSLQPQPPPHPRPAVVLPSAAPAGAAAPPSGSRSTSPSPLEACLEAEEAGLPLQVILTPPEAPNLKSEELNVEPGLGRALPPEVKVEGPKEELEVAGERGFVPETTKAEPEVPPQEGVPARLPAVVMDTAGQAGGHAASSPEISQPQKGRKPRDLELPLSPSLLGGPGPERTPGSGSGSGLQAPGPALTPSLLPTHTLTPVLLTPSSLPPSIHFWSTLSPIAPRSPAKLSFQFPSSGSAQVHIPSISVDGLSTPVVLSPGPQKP
Description: custom PBM; custom protein-binding microarray; buffer, salt, pH and temperature not stated; high values mean tight binding. The settings on record: dsDNA, one strand shown.
“CGGAAGTGTCGTAAAAGTCGGATATCCGGTTCTTCTGTCTTGATTCGCTTGACGCTGCTG”: the binding signal is 12.5 log fluorescence intensity.

In the case of “GGAAAGAGGCCCAGGGTAACACCGGAAGTGGGCTTAGTCTTGATTCGCTTGACGCTGCTG”, the binding signal was 10.8 log fluorescence intensity.

As to “GCTGCTGCGGTGCCTACCCCACCGGATGTGACCCCGGTCTTGATTCGCTTGACGCTGCTG”, the binding signal was 10.3 log fluorescence intensity.

As for “GCTGCTGGGGTGCATACCCCACCGGATGTGACCCCGGTCTTGATTCGCTTGACGCTGCTG”, the binding signal was 9.94 log fluorescence intensity.

For the sequence “CGGAAGTGTCGTAAACGTCAGATATCCGGTTCTTCTGTCTTGATTCGCTTGACGCTGCTG”, the binding signal is 11.2 log fluorescence intensity.

For the sequence “GGAAAAAGGCCCGGGGTAACACCGGAAGTGGGCTTAGTCTTGATTCGCTTGACGCTGCTG”, the binding signal was 11.8 log fluorescence intensity.

In the case of “TAAAGGGAAGACGGTTGTGGTACTTCCGGGTATTAAGTCTTGATTCGCTTGACGCTGCTG”, the binding signal is 12 log fluorescence intensity.

For “TAAAGGGAAGACGGTTGTGGTGGTTCCGGGTATTAAGTCTTGATTCGCTTGACGCTGCTG”, the binding signal was 11.1 log fluorescence intensity.

For the sequence “TATTAATTTCTGCCCTTATTCGCACGTGCCATAACAGTCTTGATTCGCTTGACGCTGCTG”, the binding signal was 8.91 log fluorescence intensity.

For “GCTCCTGCGGTGCATACCCCACCGGATGTGACCCCGGTCTTGATTCGCTTGACGCTGCTG”, the binding signal was 10.3 log fluorescence intensity.

On to “CACAATTTTTACAGTAATGTAGCATGCGTAACTCCTGTCTTGATTCGCTTGACGCTGCTG”, for which the binding signal was 8.94 log fluorescence intensity.

“GATGAATTTCTGCCCTTATTCGCACGTGCCATAACAGTCTTGATTCGCTTGACGCTGCTG”: the binding signal is 8.9 log fluorescence intensity.

For the sequence “GGAAAAAGGCCCAGGGTACCACCGGAAGTGGGCTTAGTCTTGATTCGCTTGACGCTGCTG”, the binding signal is 11.1 log fluorescence intensity.

In the case of “CGGAAATGTCGTAAACGTCGGATATCCGGTTCTTCTGTCTTGATTCGCTTGACGCTGCTG”, the binding signal was 12.6 log fluorescence intensity.

Take “TACTGACTTATATATGCTAATGCACATGAATAGACCGTCTTGATTCGCTTGACGCTGCTG”: the binding signal was 8.92 log fluorescence intensity.

With “CGGGAGTGTCGTAAACGTCGGATATCCGGTTCTTCTGTCTTGATTCGCTTGACGCTGCTG”, the binding signal is 12.1 log fluorescence intensity.

For “CAGTATAGGACTTCTTCCCTGAAGCAATTGATAACCGTCTTGATTCGCTTGACGCTGCTG”, the binding signal is 8.93 log fluorescence intensity.

For the sequence “TCCGGCTACCAGCTCCACCCACTTCAGTCCTTGTAGGTCTTGATTCGCTTGACGCTGCTG”, the binding signal is 9.06 log fluorescence intensity.

For “CAGCATAGGACTTCTTCCCTGAAGCAAGTGATAACCGTCTTGATTCGCTTGACGCTGCTG”, the binding signal is 8.97 log fluorescence intensity.

Consider “CGGAAGTGTCGTAAACGTCGGATATCCGGTTCTTCCGTCTTGATTCGCTTGACGCTGCTG”, for which the binding signal is 13 log fluorescence intensity.

As for “TAAAGGGAAGACGGTTGTGGTAGTTCCGCGTATTAAGTCTTGATTCGCTTGACGCTGCTG”, the binding signal is 9.44 log fluorescence intensity.

As to “CAGCATAGGACTTCTTCCCTGAAGCAATTGATAACTGTCTTGATTCGCTTGACGCTGCTG”, the binding signal was 8.96 log fluorescence intensity.

For the sequence “GCTGCTGCGGTGCATAGCCCACCGGATGTGACCCCGGTCTTGATTCGCTTGACGCTGCTG”, the binding signal was 10.4 log fluorescence intensity.

As for “TCCGGCTCCCAGCTCCACCCACTTCAGGCCTTGTAGGTCTTGATTCGCTTGACGCTGCTG”, the binding signal is 8.92 log fluorescence intensity.

As to “TAGAGGGAAGACGGTTGTGGTAGTTCCGGGTATTAAGTCTTGATTCGCTTGACGCTGCTG”, the binding signal was 11.2 log fluorescence intensity.

As to “TGTCGGGTAAGGGAATGTAGATCACGTGAATGAAGAGTCTTGATTCGCTTGACGCTGCTG”, the binding signal was 9.1 log fluorescence intensity.

For “GGAAAAAGGCCCAGGGTAACTCCGGAAGTGGGCTTAGTCTTGATTCGCTTGACGCTGCTG”, the binding signal is 10.4 log fluorescence intensity.

Regarding “CGGAAGTGTCGCAAACGTCGGATATCCGGTTCTTCTGTCTTGATTCGCTTGACGCTGCTG”, the binding signal was 12.5 log fluorescence intensity.

For the sequence “CACAATTTTTACAGTAATGTAGCACGCGGAACTCCTGTCTTGATTCGCTTGACGCTGCTG”, the binding signal was 8.97 log fluorescence intensity.

With “CAGAAGTGTCGTAAACGTCGGATATCCGGTTCTTCTGTCTTGATTCGCTTGACGCTGCTG”, the binding signal was 12.6 log fluorescence intensity.

Turning to “CGAAAGTGTCGTAAACGTCGGATATCCGGTTCTTCTGTCTTGATTCGCTTGACGCTGCTG”, the binding signal is 12.5 log fluorescence intensity.

“TAAAGGGAAGACGGTGGTGGTAGTTCCGGGTATTAAGTCTTGATTCGCTTGACGCTGCTG”: the binding signal was 11.1 log fluorescence intensity.

On to “CCCAATTTTTACAGTAATGTAGCACGCGTAACTCCTGTCTTGATTCGCTTGACGCTGCTG”, for which the binding signal was 8.98 log fluorescence intensity.

Consider “TGTCGGGTAAGGGAATGTAGATCACGTGGATGAAAAGTCTTGATTCGCTTGACGCTGCTG”, for which the binding signal was 8.97 log fluorescence intensity.

For the sequence “CGGAAGTGTCGTAAACGTCTGATATCCGGTTCTTCTGTCTTGATTCGCTTGACGCTGCTG”, the binding signal was 11.1 log fluorescence intensity.

In the case of “TACTGAGTTATATATGCGAATGCACATGAATAGACCGTCTTGATTCGCTTGACGCTGCTG”, the binding signal is 8.97 log fluorescence intensity.

In the case of “CAGCATAGGACTTCTTCCCTGAAACAATTGATAACCGTCTTGATTCGCTTGACGCTGCTG”, the binding signal is 8.97 log fluorescence intensity.

“GATTAATATCTGCCCTTATTCGCACGTGCCATAACAGTCTTGATTCGCTTGACGCTGCTG”: the binding signal is 8.95 log fluorescence intensity.

For “CGGAAGTGCCGTAAACGTCGGATATCCGGTTCTTCTGTCTTGATTCGCTTGACGCTGCTG”, the binding signal is 12.5 log fluorescence intensity.

With “CTGCATAGGACTTCTTCCCTGAAGCAATTGATAACCGTCTTGATTCGCTTGACGCTGCTG”, the binding signal is 8.94 log fluorescence intensity.

As to “TAAAGGGAAGACGGTTGTGGTAGTTCCGGGTACTAAGTCTTGATTCGCTTGACGCTGCTG”, the binding signal is 11.3 log fluorescence intensity.

In the case of “TAAAGGGAAGACGGTTGTGGTAGTTCCGGGTTTTAAGTCTTGATTCGCTTGACGCTGCTG”, the binding signal is 11.2 log fluorescence intensity.

As for “CGGAAGTGTCGTAAACGTCGGATATCCGGTTCTGCTGTCTTGATTCGCTTGACGCTGCTG”, the binding signal is 12.5 log fluorescence intensity.

In the case of “CACAATTTTTACAGTAATGTAGCACGCGTAGCTCCTGTCTTGATTCGCTTGACGCTGCTG”, the binding signal was 9.06 log fluorescence intensity.

For “CGGAAGTATCGTAAACGTCGGATATCCGGTTCTTCTGTCTTGATTCGCTTGACGCTGCTG”, the binding signal is 12 log fluorescence intensity.

As for “TGTCGGGTAAGGGAATGTAGATCACGTGAATGACAAGTCTTGATTCGCTTGACGCTGCTG”, the binding signal was 8.94 log fluorescence intensity.

Take “CTGGGACTTGATCCAACTCTGCCACGTGGGTCGTTTGTCTTGATTCGCTTGACGCTGCTG”: the binding signal is 8.95 log fluorescence intensity.

For “GTGTATAGGATCCCATCCAACACACCTGTTAAAATGGTCTTGATTCGCTTGACGCTGCTG”, the binding signal was 8.91 log fluorescence intensity.

Turning to “GTGTATAGGATCCCATTCAACACACGTGTTAAAATGGTCTTGATTCGCTTGACGCTGCTG”, the binding signal was 8.9 log fluorescence intensity.

For “TCCGGTTACCAGCTCCACCCACTTCAGGCCTTGTAGGTCTTGATTCGCTTGACGCTGCTG”, the binding signal is 8.91 log fluorescence intensity.

With “GTGTATAGGATCCCATCCAACACACGTGTTCAAATGGTCTTGATTCGCTTGACGCTGCTG”, the binding signal was 8.97 log fluorescence intensity.

With “ATGGGACTTGACCCAACTCTGCCACGTGGGTCGTTTGTCTTGATTCGCTTGACGCTGCTG”, the binding signal was 8.96 log fluorescence intensity.

Regarding “CGGAAGTGTCGTAAACGTCGGATATCCGGTCCTTCTGTCTTGATTCGCTTGACGCTGCTG”, the binding signal is 12.6 log fluorescence intensity.

In the case of “CAGCATAGGACTTCTTCCCTGAAGCAATAGATAACCGTCTTGATTCGCTTGACGCTGCTG”, the binding signal was 8.97 log fluorescence intensity.

“CACAATTTTTACAGTAATGTAGTACGCGTAACTCCTGTCTTGATTCGCTTGACGCTGCTG”: the binding signal was 9.01 log fluorescence intensity.

Consider “CGGAAGTGTCGTAAAGGTCGGATATCCGGTTCTTCTGTCTTGATTCGCTTGACGCTGCTG”, for which the binding signal is 12.4 log fluorescence intensity.

For the sequence “CGGAAGTGTCGTAAACGTCGGATATCCGGTTCTTTTGTCTTGATTCGCTTGACGCTGCTG”, the binding signal was 12.5 log fluorescence intensity.

Consider “CTGGGACTTGACCTAACTCTGCCACGTGGGTCGTTTGTCTTGATTCGCTTGACGCTGCTG”, for which the binding signal is 8.92 log fluorescence intensity.

As to “CGGAAGTCTCGTAAACGTCGGATATCCGGTTCTTCTGTCTTGATTCGCTTGACGCTGCTG”, the binding signal is 12 log fluorescence intensity.

On to “CGGAAGTGTCGTAGACGTCGGATATCCGGTTCTTCTGTCTTGATTCGCTTGACGCTGCTG”, for which the binding signal is 12.3 log fluorescence intensity.

Take “CGGAAGTGTCGTAAACGGCGGATATCCGGTTCTTCTGTCTTGATTCGCTTGACGCTGCTG”: the binding signal is 12.6 log fluorescence intensity.

Consider “CGGAAGTGTCGTAAACGTTGGATATCCGGTTCTTCTGTCTTGATTCGCTTGACGCTGCTG”, for which the binding signal was 11.4 log fluorescence intensity.

In the case of “CGGAAGCGTCGTAAACGTCGGATATCCGGTTCTTCTGTCTTGATTCGCTTGACGCTGCTG”, the binding signal was 12.5 log fluorescence intensity.

For “CGGAAGTGTCGTAAACGTCGGATATCCGGTTCTCCTGTCTTGATTCGCTTGACGCTGCTG”, the binding signal was 12.6 log fluorescence intensity.

For the sequence “AGGAAGTGTCGTAAACGTCGGATATCCGGTTCTTCTGTCTTGATTCGCTTGACGCTGCTG”, the binding signal was 12.3 log fluorescence intensity.
